In PubChem BioAssay (NCI):
Compounds without any hit were thinned out: in the full panel of roughly 79,000, 15% have a hit. A number with no mark means an inactive call. The source made the active and inactive calls. No stated cut-off is given here; in the data, active means growth inhibition above about 70%; inactive means the rest.

Experiment: NCI Yeast Anticancer Drug Screen. Data for the bub3 strain (AID 167)
Conditions: S. cerevisiae bub3 mutant strain, at 50.0 µM, hits give high values
Experimental: Growth inhibition of yeast strains with defined genetic alterations is measured as a screen for potential anti-cancer activity. Selected strains with alterations in DNA damage repair or cell cycle control were exposed to compounds and growth inhibition was measured relative to vehicle treated controls. The strain used in this assay is bub3

Structure (SMILES)	growth inhibition
C=C1C(=O)C2CCN1CC2	-18.1%
NCC(O)C(O)C(O)C(O)CO (stereo not given)	18.1%
CCOc1ccc2c(c1)c(C)cc(C)[n+]2CC	13%
O=Cc1ccc(F)cc1	-10.6%
CC(=O)OC/C(C)=C\CC(C)COC(C)=O (stereo not given)	-18.6%
S=CN1CCCCC1	-23.8%
CC1(C)OC(=O)CC1=O	1.8%
BrCc1cccc(C[P+](c2ccccc2)(c2ccccc2)c2ccccc2)c1	38.5%
NC(=O)c1cc2c3ccccc3ccn2c1-c1ccccc1	64%
CCOC(=O)C(C#N)=C1CCN(C)CC1	-27.4%
CC(C)c1ncc([N+](=O)[O-])n1C	6.15%
C=CCc1cc(OC)c(OC)c(OC)c1	-9.7%
O=Cc1ccc(Cl)c(Cl)c1	-5.85%
Nc1ncnc(Nc2ccc(C(F)(F)F)cc2)n1	25.6%
ON1CCCC1	6.4%
C1=NCCc2ccccc21	2.05%
O=c1nc(Nc2cccc(Cl)c2)oc2cc(Cl)oc(=O)c12	36.5%
CCOC(=O)c1ccc(NC(C)=O)o1	-5.35%
CC(C)c1ccccc1NC(=O)N1CCC(C(C)C)CC1	-7%
Oc1cc2ccccc2c(-c2c(O)c(O)cc3ccccc23)c1O	87% (active)

Structure (SMILES)	growth inhibition
Cc1ccc(S(=O)(=O)Oc2ccc3sc4c(CO)ccc(NCCN(C)C)c4c(=O)c3c2)cc1	22.4%
O=C(Nc1cccc(Cl)c1)c1ccc(Cl)cc1Cl	20.6%
CCCCNC(=O)c1ccc(OCC)cc1	-8.85%
CC(C)N(C(=O)c1ccccc1)C(C)C	-7.35%
CCCOCc1cn[nH]n1	-8.95%
Nc1ncc([N+](=O)[O-])cn1	5.6%
C/C(Cc1ccccc1)=N\O	-7.95%
Cc1ccc(C)c2c1CCC2=O	3.85%
Cc1cccnc1NC1OC(=O)c2ccccc21 (stereo not given)	-9.25%
CCc1ccccc1C(=O)N(CC)CC	-16.1%
CCC(C)c1c(N)n(S(=O)(=O)c2ccc(C)cc2)oc1=O (stereo not given)	16.6%
COC(=O)c1ccccc1C(=O)c1c(C)cc(C)cc1C	46.9%
CCN(CC)c1ccc2nc3ccc(N=Nc4ccc(N(C)C)cc4)cc3[n+](-c3ccccc3)c2c1	39.5%
O=S(=O)(O)c1cccc2cccnc12	10.4%
O=C(O)c1c[nH]c2ccccc2c1=O	1.65%
O=[n+]1ccn([O-])c2ccccc21	-8.1%
Cc1ccc2nc(N)nnc2c1	-17.1%
OCC1OC(n2ccc3c2ncn2ncnc32)C(O)C1O (stereo not given)	-37.6%
O=C(OCc1ccccc1)n1nnc2ccccc21	19.2%
CC(=O)[C@@]1(O)CC[C@H]2[C@@H]3CC[C@@H]4CC(=O)CC[C@]4(C)[C@H]3[C@@H](O)C[C@@]21C	11.1%
